# In PubChem BioAssay AID504408 (Broad Institute, 2011):
# In all, about 300,000 compounds went through this assay and about 5,200 (1.7%) were called active. This excerpt belongs to a sample that is enriched for actives. Values without a mark were called inactive.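 How the source made its calls: active means mean replicate activation of at least 50% with a set share of replicates each reaching 50%; inconclusive means only one of those two conditions met; inactive means mean below 50% and too few replicates reaching it.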
# Assay: HSF-1 response element luciferase induction – NIH3T3-HGL cells, MG132 stress, luminescence, single point, primary screen (AID 504408);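 further: 0% = median of the neutral control wells and 100% = twice that signal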
# Settings: NIH3T3-HGL HSF-1 luciferase reporter, MG132, 8 h; at 9 µM; stronger effect = higher value; 100% = twice DMSO control signal
row,SMILES,activation
1,CCn1c2ccccc2c2cc(NC(=O)CNC)ccc21,-4.5%
2,Cc1cc(Oc2ccc(Cl)cc2)nc(SCC(=O)c2ccccc2)n1,2.82%
3,CCOc1ccc(S(=O)(=O)NCCSc2ccccc2)cc1,61.2% (active)
4,CCn1c2ccccc2c2cc(NC(=O)C/C(C)=N/NC(=O)c3ccccc3N)ccc21,87.9% (active)
5,CCCCn1c(N)c(N(CCC(C)C)C(=O)CC2OC(=O)c3ccccc32)c(=O)[nH]c1=O (configuration not stated),-3.07%
6,Cc1nn(C)c(C)c1NS(=O)(=O)c1ccc(OC(F)(F)F)cc1,0.0449%
7,Cc1cc(C)nc(S/C=C/C(=O)c2ccccc2)n1,111% (active)
8,Cc1n[nH]c(=O)c2c(NC(=O)COC(=O)c3ncc(Cl)c(Cl)c3Cl)oc(C)c12,-1.88%
9,Cc1csc(NC(=O)c2ccc(-c3ccc(Cl)cc3Cl)o2)n1,3.06%
10,COc1ccc(-c2cc(C(F)(F)F)nc(SCC(=O)Nc3ccc4c(c3)OCO4)n2)cc1OC,12.6%
11,O=C(Nc1ccccc1)c1nnsc1S(=O)(=O)c1ccc(Cl)cc1,79.4% (active)
12,CC12CCC(=O)N1C(C(=O)NCCN1C(=O)S/C(=C\c3ccccc3F)C1=O)CS2 (configuration not stated),3.07%
13,O=C(Nn1c(SCc2ccc([N+](=O)[O-])cc2)nc2ccccc2c1=O)c1ccc(F)cc1,51.9% (active)
14,Cc1ccccc1NC(=O)COc1cccc2c1CCNC2=O,-1.52%
15,Cc1ccc(NC(=O)c2cc3ccccc3o2)cc1,51.6% (active)
16,CCC(CC)c1nnc(NC(=O)C2=COCCO2)s1,13.8%
17,CCOc1ccc(CCNC(=O)COC(=O)C2CCN(c3ccc(C(F)(F)F)cn3)CC2)cc1OCC,2.31%
18,N/C(Cc1ccc([N+](=O)[O-])cc1)=N\OC(=O)C1CCCCC1,-5.43%
19,CCCCn1c(N)c(N(CCOC)C(=O)COc2c(C)cccc2C)c(=O)[nH]c1=O,-3.47%
20,CCOC(=O)COc1ccc([N+](=O)[O-])cc1,9.19%
21,COc1cccc(/C=C/C(=O)OCC(=O)N2CCCc3ccccc32)c1,-15.2%
22,COc1ccc(OC)c(CNC(=O)CCc2nc(-c3cccs3)no2)c1,-8.19%
23,CN(C)c1ccnc(Oc2ccc(F)cc2)c1C#N,3.38%
24,Cc1ccccc1NC(=O)C(C)OC(=O)CCC(=O)N(CC(C)C)c1c(N)n(CC(C)C)c(=O)[nH]c1=O (configuration not stated),-9.04%

row,SMILES,activation
1,Cc1cc(=O)oc2c(C)c(OCC(=O)NCCc3ccc(S(N)(=O)=O)cc3)ccc12,-4.95%
2,O=C(Nc1cc(S(=O)(=O)N2CCOCC2)ccc1OCC(F)(F)F)c1ccc(N2CCCC2=O)cc1,-1.99%
3,Cc1noc(C)c1/C=N/Nc1ccc2ccccc2n1,59.1% (active)
4,Cc1ccc(-c2c3c(=O)n(C)c(=O)n(C)c3cn2-c2ccccc2O)cc1,3.5%
5,O=C(CSc1nc(=O)n2ccccc2n1)Nc1ccc2c(c1)OCCO2,-13.2%
6,CC(=O)N/C(=C\c1ccccc1)C(=O)OC(C)C(=O)N(C)c1ccccc1 (configuration not stated),2.37%
7,Cn1c2ccccc2c(=O)c2c(=O)n(Cc3ccco3)c(COc3ccccc3)nc21,17.1%
8,CS(=O)(=O)c1ccc(Cl)c(NC(=O)Nc2ccccc2)c1,-2.82%
9,CCOc1ccc(NS(=O)(=O)c2ccc(C(=O)NCC(c3ccccc3OC)N3CCCC3)cc2)cc1 (configuration not stated),-2.02%
10,CCCCOC(=O)c1[nH]c(C)c(C(=O)OC)c1C,52.3% (active)
11,COc1cccc(N2CC(NC(=O)c3ccc4ccccc4c3)CC2=O)c1 (configuration not stated),-3.4%
12,CCN1C(=O)[C@H]2[C@@H](c3ccc(C)cc3)N3C(=O)N(c4cccc(Br)c4)C(=O)[C@@]3(CC)[C@H]2C1=O,-10.8%
13,CCCCn1c(N)c(N(CC(C)C)C(=O)c2cccc(S(=O)(=O)N3CC(C)OC(C)C3)c2)c(=O)[nH]c1=O (configuration not stated),-0.424%
14,COC(=O)CSc1nc(C)c2ccc(OC)cc2n1,17.7%
15,COc1ccc2c(c1)C(=O)Nc1cc(Cl)ccc1N2,12.2%
16,Cc1ccc(C(=O)/C=C/c2c(C)nn(-c3ccccc3)c2Cl)cc1,42.3%
17,O=C(COC(=O)c1cccc(Cl)c1)Nc1ccc2[nH]c(=O)[nH]c2c1,9.55%
18,CCCCn1c(N)c(N(CCOC)C(=O)CSCC(=O)Nc2cccc(C)c2)c(=O)[nH]c1=O,1.06%
19,COC(=O)[C@]1(C)N[C@H](c2ccc(-c3ccc(Cl)c(Cl)c3)cc2)[C@@H]2C(=O)N(C)C(=O)[C@@H]21,23%
20,S=C(Nc1cccc(Cl)c1)Nc1ccc2c(c1)OCCO2,5.58%
21,COc1ccccc1C(=O)NC(CCSC)C(=O)NNC(=O)c1ccccc1C (configuration not stated),-15.3%
22,Cc1cccc(C(=O)NCC(=O)OCC(=O)N2CC3(C)CC2CC(C)(C)C3)c1 (configuration not stated),15.9%
23,Cc1nn2cc(-c3ccc(Cl)cc3)cnc2c1Br,58.7% (active)
